# Source: PubChem BioAssay (EPA / NIEHS)
# Several values for one entry are separate records, joined by “and”; a condition that tells them apart may be missing. Identical values can stand only once. Results filed as inconclusive are left out. Some structures have more than one record in an assay (separate samples or runs), and their calls can disagree. Activity calls are given as the source filed them. The calls were made as follows: active = hit-call score of the fitted dose curve at least 0.9, where 1 is the maximum; inconclusive = response in the unintended direction; inactive = score below 0.9.
# Tests used:
# [1] = ACEA_ER_AUC_viability: ACEA Biosciences xCELLigence Real-Time Cell Analysis on Estrogen Receptor Agonism for Viability (AID 2283782);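 also: hit means loss of impedance signal meaning reduced cell growth or viability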
# Procedure, shortened: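 Read-out: real-time electrical impedance (RT-CES) area under curve, loss of signal taken as reduced viability, normalized to DMSO baseline. T-47D cells, charcoal-stripped serum medium, compounds up to 100 uM final, continuous exposure, 80 h.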
# [2] = STM_H9_NormalizedViability: Cytotoxicity Assessment at 120 hours in the Stemina devTOX quickPredict H9 human embryonic stem cell (hESC)-based Assay (AID 2283784)
# Procedure, shortened: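 Viability endpoint: background-corrected CellTiter-Fluor RFU expressed relative to the 0.1% DMSO mean on each plate. Undifferentiated H9 cells were treated with daily re-dosing and media change, and loss of signal was fitted.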
# [3] = ATG_M_06_XSP1: Attagene TRANS-FACTORIAL Multi-Species (XSP1) HepG2 Assay for M06 Transcription Factor (Internal Marker) (AID 2283790)
# Procedure, shortened: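 This background-control readout tracks M06 reporter mRNA, measured by RT-PCR and capillary electrophoresis. HepG2 cells transiently carrying the GAL4-UAS reporter panel were dosed for 24 h with 3 nM 6-alpha-fluorotestosterone added for partial AR stimulation; increases were scored relative to DMSO.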
# [4] = ATG_M_61_XSP1: Attagene TRANS-FACTORIAL Multi-Species (XSP1) HepG2 Assay for M61 Transcription Factor (Internal Marker) (AID 2283797)
# Procedure, shortened: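 Background-control readout: reporter transcripts measured by RT-PCR and capillary electrophoresis 24 h after dosing transiently transfected HepG2 multi-reporter cells, with 3 nM 6-alpha-fluorotestosterone present. Fitted in the positive direction relative to DMSO.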
# AR (gene 367) [5] = biological target: AR (gene 367) (UniProt P10275); assay: ACEA_AR_agonist_80hr: ACEA Biosciences xCELLigence Real-Time Cell Analysis on Androgen Receptor Agonism for Proliferation (AID 2283783);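 also: hits increase impedance growth signal above DMSO baseline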
# Description: ACEA_AR_agonist is a cell-based, single-readout assay that uses 22Rv1, a human prostate cancer cell line, with measurements taken at 80 hours after chemical dosing in a 384-well plate, although TO5 and TO6 (mc0.srcf) used a 96-well plate. Differences in plate size can be ignored given data normalization.ACEA_AR_agonist_80hr is one of two assay component(s) measured or calculated from the ACEA_AR assay. It is designed to make measurements of real-time cell-growth kinetics, a form of growth reporter, as detected with electrical impedance signals by Real-Time Cell Electrode Sensor (RT-CES) technology.Data from the assay component ACEA_AR_agonist_80hr was analyzed in the positive analysis fitting direction relative to DMSO as the negative control and baseline of activity. Using a type of growth reporter, measures of the cells for gain-of-signal activity can be used to understand the signaling at the pathway-level as they relate to the geneAR Furthermore, this assay endpoint can be referred to as a primary readout, because this assay has produced multiple assay endpoints where this one serves a signaling function. To generalize the intended target to other relatable targets, this assay endpoint is annotated to the nuclear receptor intended target family, where the subfamily is steroidal.
# The xCELLigence system Multi-E-Plate stations were used to measure the time-dependent response to chemicals. Each compound was tested in an eight-point, 1:4 serial dilution series starting at a maximum final concentration of 100 uM. A maximum starting concentration of 0.5% DMSO was present in the 100 uM chemical samples and was diluted along with the test article dilution series. The screen was performed in biological duplicate using two separate, 96-well, E-Plates 96 for each dilution series (n = 2). Positive controls (MG132 and testosterone) and a negative control (assay media) were tested in quadruplicate on each testing plate. […] Reference compounds were tested with 8 concentrations with 1:5 serial dilutions. All screening was carried out by ACEA Biosciences, Inc. (San Diego, CA). 22Rv1 cells purchased from ATCC were maintained in media supplemented with 10% fetal bovine serum (FBS). Before screening, 22Rv1 cells were preconditioned in assay medium. Cells were then detached and seeded in E-Plates 96 in assay medium. After overnight monitoring of growth once every hour, compounds were added to […] cells and remained in the medium until the end of the experiment. Cellular responses were then recorded once every 5 min for the first 5 h, and once every hour for an additional 100 h.
# AR (gene 367) [6] = biological target: AR (gene 367) (UniProt P10275); assay: ACEA_AR_antagonist_80hr: ACEA Biosciences xCELLigence Real-Time Cell Analysis on Androgen Receptor Antagonism for Proliferation (AID 2283787);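 also: hits lower the impedance growth signal relative to DMSO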
# Procedure, shortened: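 Measures real-time proliferation of 22Rv1 prostate cancer cells by electrode impedance at 80 hours after dosing. Test articles ran at eight concentrations (1:4 steps, top 100 uM final) in biological duplicate.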
# [7] = biological target: Estrogen receptor beta (Homo sapiens) (UniProt Q92731); assay: ATG_hERb_XSP1: Attagene TRANS-FACTORIAL Multi-Species (XSP1) HepG2 Assay for human Estrogen Receptor (ESR2) (AID 2283788)
# Procedure, shortened: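 Transient MRTU transfection of HepG2; ERβ–GAL4 TRANS format; 24 h dosing; 3 nM 6α-fluorotestosterone co-added; RNA → RT-PCR → 6-FAM primer extension → CE; activity vs DMSO.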
# [8] = system: turtle Androgen Receptor (AR), gene 101947425; assay: ATG_trAR_XSP1: Attagene TRANS-FACTORIAL Multi-Species (XSP1) HepG2 Assay for turtle Androgen Receptor (AR) (AID 2283786)
# Procedure, shortened: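 Partial androgen stimulation is provided by 3 nM 6-alpha-fluorotestosterone in a multi-species trans-factorial panel expressing a turtle AR–GAL4 fusion in HepG2. After 24 h, reporter mRNA is measured by RT-PCR and capillary electrophoresis and fitted upward against DMSO.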
# [9] = biological target: GAL4 Transcription Factor (Internal Marker), GAL4 (gene 855828) (UniProt P04386); assay: ATG_GAL4_XSP1: Attagene TRANS-FACTORIAL Multi-Species (XSP1) HepG2 Assay for GAL4 Transcription Factor (Internal Marker) (AID 2283789)
# Description: ATG_XSP1_multi-species_TRANS is a cell-based, multiplexed assay created by modifying the existing Attagene TRANS-FACTORIAL system to include a panel of nuclear receptors from some or all the following species: human (Homo sapiens), mouse (Mus musculus), frog (Xenopus laevis), zebrafish (Danio rerio), chicken (Gallus gallus), and turtle (Chrysemys picta). The ECOTOX-FACTORIAL format uses HepG2, a human liver cell line, with measurements taken at 24 hours after chemical dosing in a 24-well plate. Xsp1 included 3 nM 6-alpha-fluorotestosterone to partially stimulate the androgen receptor.ATG_GAL4_XSP1 is one of 29 assay components measured or calculated from the ATG_XSP1_multi-species_TRANS assay. It is designed to make measurements of mRNA induction, a form of inducible reporter, as detected with fluorescence intensity signals by Reverse transcription polymerase chain reaction (RT-PCR) and Capillary electrophoresis technology.This assay endpoint, ATG_GAL4_XSP1, was analyzed in the positive analysis fitting direction relative to DMSO as the negative control and baseline of activity. Using a type of inducible reporter, measures of mRNA for gain-of-signal activity can be used to understand the background control at the transcription factor-level as they relate to the gene. Furthermore, this assay endpoint can be referred to as a secondary readout, because this assay has produced multiple assay endpoints where this one serves a background control function. To generalize the intended target to other relatable targets, this assay endpoint is annotated to the background measurement intended target family, where the subfamily is baseline control.
# Human liver HepG2 cells are transiently transfected with multiple reporter transcription units (MRTUs) in 6-well plates using FuGene 6 reagent (Roche; 3 ml FuGene/1 mg DNA). The MRTU constructs are regulated by a cis-regulating element (promoter). […] A major difference between the CIS and TRANS system is that in CIS activities of endogenous TFs are measured, whereas the TRANS assay evaluates changes in activities of exogenous, chimeric NR-Gal4 proteins. […] At the end of 24 hour incubation, total RNA was isolated using TriZol reagent (Invitrogen). The isolated RNA is then reverse-transcribed using oligo(dT) primer and Mo-MLV reverse transcriptase (Invitrogen) with DNAse I (Ambion) treatment for 30 min. The one-tenth of the produced cDNA was amplified by PCR using Taq DNA polymerase (Invitrogen) and two reporter sequence-specific primers. The PCR products were fluorescently labeled by primer extension with 6-arboxyfluorescein (6-FAM) 5'-labeled reporter sequence-specific primer (2 min at 95 C, 20 s at 68 C and 10 min at 72 C) and these products were digested with 5U of HpaI (New England Biolabs) for 2h at 37 C. The fragments were purified using Qiaquick PCR columns (Qiagen), analyzed on an ABI 3130xL genetic analyzer (Applied Biosystems) with peak positions identified by using a set of X-rhodamine (ROX)-labeled MapMarker1000 molecular weight standards (BioVentures). The raw capillary electrophoresis data was processed using Attagraph software (Attagene).
# [10] = biological target: human Androgen Receptor (AR), AR (gene 367) (UniProt P10275); assay: ATG_hAR_XSP1: Attagene TRANS-FACTORIAL Multi-Species (XSP1) HepG2 Assay for human Androgen Receptor (AR) (AID 2283785)
# Description: ATG_XSP1_multi-species_TRANS is a cell-based, multiplexed assay created by modifying the existing Attagene TRANS-FACTORIAL system to include a panel of nuclear receptors from some or all the following species: human (Homo sapiens), mouse (Mus musculus), frog (Xenopus laevis), zebrafish (Danio rerio), chicken (Gallus gallus), and turtle (Chrysemys picta). The ECOTOX-FACTORIAL format uses HepG2, a human liver cell line, with measurements taken at 24 hours after chemical dosing in a 24-well plate. Xsp1 included 3 nM 6-alpha-fluorotestosterone to partially stimulate the androgen receptor.ATG_hAR_XSP1 is one of 29 assay components measured or calculated from the ATG_XSP1_multi-species_TRANS assay. It is designed to make measurements of mRNA induction, a form of inducible reporter, as detected with fluorescence intensity signals by Reverse transcription polymerase chain reaction (RT-PCR) and Capillary electrophoresis technology.The assay endpoint ATG_hAR_XSP1 was analyzed in the positive analysis fitting direction relative to DMSO as the negative control and baseline of activity. […] Furthermore, this assay endpoint can be referred to as a primary readout, because this assay has produced multiple assay endpoints where this one serves a reporter gene function. […]
# Chain of Estrogen receptor beta (Homo sapiens) (Q92731 whole entry, looked up, the tested form may be a part): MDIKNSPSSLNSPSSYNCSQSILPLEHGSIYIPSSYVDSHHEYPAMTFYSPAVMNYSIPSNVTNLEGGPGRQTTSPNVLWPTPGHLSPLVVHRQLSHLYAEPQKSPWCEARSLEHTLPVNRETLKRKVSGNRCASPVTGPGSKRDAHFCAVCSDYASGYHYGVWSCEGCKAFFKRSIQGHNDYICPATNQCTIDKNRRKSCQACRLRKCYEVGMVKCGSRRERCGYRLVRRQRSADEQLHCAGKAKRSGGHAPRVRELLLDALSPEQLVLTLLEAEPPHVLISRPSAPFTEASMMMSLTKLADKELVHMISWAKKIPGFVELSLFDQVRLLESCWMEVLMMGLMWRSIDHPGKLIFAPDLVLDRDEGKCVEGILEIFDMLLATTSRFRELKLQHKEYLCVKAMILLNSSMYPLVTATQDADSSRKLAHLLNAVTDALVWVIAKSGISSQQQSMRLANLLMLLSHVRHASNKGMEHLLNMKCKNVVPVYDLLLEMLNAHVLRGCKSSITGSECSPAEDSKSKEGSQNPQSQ
# Chain of AR (gene 367) (P10275 whole entry, looked up): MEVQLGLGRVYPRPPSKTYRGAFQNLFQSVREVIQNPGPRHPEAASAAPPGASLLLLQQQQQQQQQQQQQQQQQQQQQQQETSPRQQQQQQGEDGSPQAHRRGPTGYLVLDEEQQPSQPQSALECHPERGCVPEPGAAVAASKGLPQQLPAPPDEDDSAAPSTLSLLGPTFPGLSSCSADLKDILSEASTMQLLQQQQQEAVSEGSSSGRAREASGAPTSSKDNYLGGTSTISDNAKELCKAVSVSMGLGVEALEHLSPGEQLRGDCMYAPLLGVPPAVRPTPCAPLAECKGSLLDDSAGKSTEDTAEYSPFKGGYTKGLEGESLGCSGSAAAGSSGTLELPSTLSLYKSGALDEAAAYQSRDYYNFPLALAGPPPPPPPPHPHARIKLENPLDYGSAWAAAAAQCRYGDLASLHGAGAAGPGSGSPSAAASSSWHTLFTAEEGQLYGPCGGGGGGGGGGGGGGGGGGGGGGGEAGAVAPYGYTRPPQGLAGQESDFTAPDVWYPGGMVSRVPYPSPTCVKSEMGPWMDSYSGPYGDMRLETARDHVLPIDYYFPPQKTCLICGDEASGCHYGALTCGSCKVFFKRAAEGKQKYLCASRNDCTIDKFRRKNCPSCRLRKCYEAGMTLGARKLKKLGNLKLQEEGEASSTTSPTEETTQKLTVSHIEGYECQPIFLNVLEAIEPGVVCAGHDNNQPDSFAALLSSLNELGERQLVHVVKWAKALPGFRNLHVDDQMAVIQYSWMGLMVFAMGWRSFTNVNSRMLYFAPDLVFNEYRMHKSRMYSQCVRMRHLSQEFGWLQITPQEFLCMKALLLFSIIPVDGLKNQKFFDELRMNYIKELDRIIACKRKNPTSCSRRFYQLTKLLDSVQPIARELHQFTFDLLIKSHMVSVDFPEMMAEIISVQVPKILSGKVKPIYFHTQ
# Chain of GAL4 Transcription Factor (Internal Marker), GAL4 (gene 855828) (P04386 whole entry, looked up, the tested form may be a part): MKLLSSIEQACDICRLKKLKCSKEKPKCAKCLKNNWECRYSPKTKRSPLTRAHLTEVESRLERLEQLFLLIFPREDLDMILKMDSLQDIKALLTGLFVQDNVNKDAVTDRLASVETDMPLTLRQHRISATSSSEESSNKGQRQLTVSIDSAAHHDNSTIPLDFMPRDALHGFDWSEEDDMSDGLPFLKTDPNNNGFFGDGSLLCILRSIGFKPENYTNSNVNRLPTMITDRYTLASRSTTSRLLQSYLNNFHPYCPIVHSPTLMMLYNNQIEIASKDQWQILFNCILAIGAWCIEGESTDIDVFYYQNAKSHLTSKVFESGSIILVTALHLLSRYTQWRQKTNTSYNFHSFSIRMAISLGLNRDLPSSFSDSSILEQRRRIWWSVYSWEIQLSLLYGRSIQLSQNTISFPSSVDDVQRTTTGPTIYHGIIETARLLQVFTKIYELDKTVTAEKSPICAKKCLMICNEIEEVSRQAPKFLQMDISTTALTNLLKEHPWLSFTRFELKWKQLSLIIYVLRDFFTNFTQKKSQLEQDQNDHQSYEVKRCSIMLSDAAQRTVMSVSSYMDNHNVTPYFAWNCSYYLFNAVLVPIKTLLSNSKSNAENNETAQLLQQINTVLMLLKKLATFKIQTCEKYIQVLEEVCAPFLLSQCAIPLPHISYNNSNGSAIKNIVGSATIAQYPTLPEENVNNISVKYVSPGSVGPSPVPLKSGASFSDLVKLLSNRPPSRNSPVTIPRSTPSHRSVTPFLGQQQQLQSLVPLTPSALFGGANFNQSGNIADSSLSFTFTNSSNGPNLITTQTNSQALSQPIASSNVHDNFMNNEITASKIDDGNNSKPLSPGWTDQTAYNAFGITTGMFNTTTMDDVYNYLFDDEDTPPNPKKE
# Chain of human Androgen Receptor (AR), AR (gene 367) (P10275 whole entry, looked up): as the sequence (P10275 whole entry, looked up) above
smiles,measurement,setting,value
CCCCC(CC)COC(=O)c1ccccc1C(=O)OCC(CC)CCCC (stereo not drawn),outcome,[1],inactive
same,outcome,[2],inactive
same,outcome,[3],inactive
same,outcome,[4],inactive
Cc1ccc(-c2c(Cl)nc(C#N)n2S(=O)(=O)N(C)C)cc1,outcome,AR (gene 367) [5],inactive
same,AC50,AR (gene 367) [6],14.1 µM (active)
OC(c1ccc(Cl)cc1)(c1cncnc1)c1ccccc1Cl (stereo not drawn),outcome,[1],inactive
same,outcome,[2],inactive
same,AC50,[7],1.98 µM (active)
CCCN(CCC)c1c([N+](=O)[O-])cc(S(N)(=O)=O)cc1[N+](=O)[O-],AC50,[1],24 µM (active) and 82.5 µM (active) and 21.4 µM (active)
same,outcome,[1],inactive
same,outcome,[8],inactive
same,AC50,[7],14.8 µM (active)
same,AC50,[9],49.1 µM (active)
same,outcome,[3],inactive
same,outcome,[4],inactive
Cc1cc(Cl)ccc1OCC(=O)O,outcome,AR (gene 367) [5],inactive
same,outcome,AR (gene 367) [6],inactive
CO/C=C(/C(=O)OC)c1ccccc1Oc1cc(Oc2ccccc2C#N)ncn1,outcome,AR (gene 367) [5],inactive
same,outcome,[2],inactive
same,outcome,[10],inactive
same,AC50,AR (gene 367) [6],61.2 µM (active)
same,outcome,[7],inactive
same,outcome,[9],inactive
same,outcome,[3],inactive
same,outcome,[4],inactive
C=CCC1=C(C)C(OC(=O)C2C(C=C(C)C)C2(C)C)CC1=O (stereo not drawn),AC50,[1],87.8 µM (active) [middle of 5 runs]
same,outcome,[1],inactive
N#Cc1cc(Br)c(O)c(Br)c1,outcome,AR (gene 367) [5],inactive
same,AC50,AR (gene 367) [6],53.5 µM (active)
O=C(Nc1ccccc1)Nc1ccnc(Cl)c1,AC50,[1],81.3 µM (active)
same,AC50,AR (gene 367) [6],33.4 µM (active)
CCCCNC(=O)OCC#CI,AC50,[1],5.58 µM (active)
same,outcome,[3],inactive
same,outcome,[4],inactive
CCOC(=O)CC(SP(=S)(OC)OC)C(=O)OCC (stereo not drawn),AC50,[2],78.9 µM (active)
same,AC50,AR (gene 367) [6],88.6 µM (active)
CCCCOC(=O)c1ccccc1C(=O)OCCCC,AC50,[1],78.3 µM (active)
same,outcome,[1],inactive
same,AC50,[2],50 µM (active)
same,outcome,[9],inactive
Oc1ccccc1-c1ccccc1,AC50,[1],78 µM (active)
COP(=S)(OC)Oc1nc(Cl)c(Cl)cc1Cl,AC50,[1],79 µM (active)
same,AC50,[8],25.3 µM (active)
same,AC50,[7],27.1 µM (active)
same,outcome,[3],inactive
same,outcome,[4],inactive
CNC(=S)S,outcome,[1],inactive
COc1nc(NC(C)C)nc(NC(C)C)n1,outcome,[2],inactive
CCNc1nc(Cl)nc(NC(C)C)n1,outcome,[1],inactive
same,outcome,[2],inactive
COC(=O)N(OC)c1ccccc1COc1ccn(-c2ccc(Cl)cc2)n1,AC50,[1],92.3 µM (active)
same,AC50,[2],0.5 µM (active)
same,outcome,[7],inactive
same,outcome,[9],inactive
same,outcome,[3],inactive
same,outcome,[4],inactive
CS/C(C)=N/OC(=O)N(C)SN(C)C(=O)O/N=C(\C)SC,AC50,[1],24.8 µM (active)
same,outcome,AR (gene 367) [5],inactive
same,AC50,AR (gene 367) [6],76.7 µM (active)
N#Cc1nn(-c2c(Cl)cc(C(F)(F)F)cc2Cl)c(N)c1S(=O)C(F)(F)F (stereo not drawn),AC50,[1],83.3 µM (active)
same,AC50,[2],66.1 µM (active)
same,AC50,AR (gene 367) [6],58 µM (active)
